Experimental findings from PubChem BioAssay are described below.

Broadly, the inhibition is the drop in the measured response relative to a control, in per cent.

Activity calls are given as the source filed them. How the calls were made is not given here.

The test system of this assay is Botulinum neurotoxin type F light chain protease (Clostridium botulinum). As to the kind of experiment: Clostridium botulinum type F light chain protease inhibitors, microsphere substrate cleavage, validation (AID 588459). The conditions noted are these: multiplex microsphere protease substrate cleavage assay, flow cytometry; at 10 µM; hits give high values. For orientation: A flow cytometer gives signals particle by particle.
With `O=C1ON=C(c2ccc(Cl)cc2)/C1=C/c1ccc(O)cc1`, the inhibition is -0.3% (inactive).
In the case of `CC(C)COc1ccc(Cc2cnc(N)nc2N)cc1`, the inhibition was 5% (inactive).
Consider `COc1ccc2c(c1)c(=O)oc1cc3occ(C(C)(C)C)c3cc12`, for which the inhibition was 1.2% (inactive).
Regarding `Cc1ccc(-n2cc(CNCCN3CCOC3=O)c(-c3ccc(F)cc3)n2)cc1`, the inhibition is -3.2% (inactive).
Take `COc1ccc(CN2CCCCC2C(=O)Nc2ccc(OC)c(OCC(C)C)c2)cc1OC` (stereo not given): the inhibition was 0.9% (inactive).
As to `CCOC(=O)C(NC(C)=O)C(O)c1ccc([N+](=O)[O-])cc1` (stereo not given), the inhibition was 7.5% (inactive).
On to `CCN(CC)c1ccc([C@H]2[C@@H]3CCCC[C@]3(O)CCN2CC(=O)NCc2ccco2)cc1`, for which the inhibition was -1.2% (inactive).
As for `CC1(C)CC(NCc2ccccc2)CCO1` (stereo not given), the inhibition is 9.4% (inactive).
As to `CN1C(C(=O)Nc2ccccn2)=C(O)c2sccc2S1(=O)=O`, the inhibition was 0.5% (inactive).
Turning to `Oc1ccc(Oc2ncc(Cl)cc2Cl)cc1`, the inhibition is 1.4% (inactive).
Take `COc1ccc(-c2c[n+](CC(=O)OC3CC(C)CCC3C(C)C)c3n2CCC3)cc1` (stereo not given): the inhibition was 0.9% (inactive).
Regarding `COc1ccc2c(c1)c(CC(=O)O)c(C)n2C(=O)c1ccc(Cl)cc1`, the inhibition was 0.9% (inactive).
For `CN(C)c1nc(N(C)C)nc(N(C)C)n1` the value was 6.4% (inactive); for `OCC1(CCOc2ccccc2)CCN(CCCn2cccn2)CC1`, -0.5% (inactive).
Turning to `Cc1ccc(C2=NOC(=O)/C2=C\C=C\c2ccccc2)cc1`, the inhibition is 2.1% (inactive).
On to `Cc1oc2cc(O)ccc2c(=O)c1Oc1ccccc1Br`, for which the inhibition was -1.1% (inactive).
With `COC1CCCCC1Nc1ccc(C)c(C)c1` (stereo not given), the inhibition is 1.5% (inactive).
For `CCOC(=O)C(NC(=O)CCC(=O)Nc1ccc(S(N)(=O)=O)cc1)C(O)c1ccccc1` (stereo not given), the inhibition was -0.5% (inactive).
Regarding `Cc1ccnc2c1NC(=O)c1cccnc1N2C1CC1`, the inhibition is 0.7% (inactive).
As for `O=Cc1ccccc1Oc1ccccc1`, the inhibition was 0.2% (inactive).
The value for `COc1cccc(C2CC(=O)C3=C(C2)Nc2ccccc2N(C(=O)CCC(=O)O)C3c2ccc(F)cc2)c1` (stereo not given) was 1.3% (inactive); that for `CC(=O)Oc1ccc(C(c2ccc(OC(C)=O)cc2)c2ccccn2)cc1` was 1.2% (inactive).
Take `COc1ccc(-c2coc3c(CN4CCOCC4)c(O)ccc3c2=O)cc1`: the inhibition was 2.6% (inactive).
Turning to `COc1ccc2nc(NC(=O)Nc3ccccc3)sc2c1`, the inhibition is -3.1% (inactive).
Regarding `COCC(C)NC(=O)c1ccc(CN2CCc3ccccc3C2)cc1` (stereo not given), the inhibition is 5.2% (inactive).
In the case of `CCCCOn1c(C)c(C(C)=O)c2c3no[n+]([O-])c3ccc21`, the inhibition is 1.9% (inactive).
With `O=C(NO)c1ccccc1O`, the inhibition is 3.3% (inactive).
For `Cc1cc(=O)[nH]c(=S)[nH]1` the value was -3.5% (inactive); for `Cc1ccc(CN2CCN(CCCc3ccccc3)CC2CCO)cc1` (stereo not given), 0.2% (inactive).
As for `CCN(CC)C(=O)N1CCN(C)CC1`, the inhibition was -3.4% (inactive).
For `O=C1NC2(Nc3ccccc31)C(=O)Nc1ccc(Br)cc12` (stereo not given) the value was -0.5% (inactive); for `COc1ccc(C(=O)/C=C2/c3ccccc3CC(C)(C)N2C)cc1`, -2.7% (inactive); for `CCOC(=O)C1C(=O)CC(C)(O)C(C(=O)OCC)C1/C=C/c1ccccc1` (stereo not given), 1.1% (inactive).
The value for `CC(C)C[C@H](NC(=O)[C@@H]1Cc2ccccc2CN1C(=O)OC(C)(C)C)C(=O)NCC1CCC(C(=O)O)CC1` (stereo not given in full) was 3% (inactive); that for `O=C(COc1ccccc1)N1CCN(c2ccccc2)CC1` was -3.8% (inactive).
As for `CC1(C)Cc2ccccc2-c2nc(-c3ccccc3)oc(=O)c21`, the inhibition was -1.9% (inactive).
Regarding `COC(=O)CSc1nc2ccc(N)cc2s1`, the inhibition was 2.6% (inactive).
The value for `Oc1[nH]c2ccccc2c1C1=NCCCC1` was 3.8% (inactive); that for `COC(=O)C1=C(C)N(Cc2ccco2)C(=O)/C1=C\c1ccc([N+](=O)[O-])cc1` was 1% (inactive); that for `O=C(NCCc1cccc(F)c1)[C@@H]1CSC2c3ccccc3C(=O)N21` (stereo not given in full) was 0.2% (inactive).
